Measured values reported in PubChem BioAssay AID1063 (University of Pittsburgh Molecular Library Screening Center, 2008).
The whole screen tested about 200,000 compounds, of which about 18,000 (9%) were called active. Rule as the data show it: active = inhibition above about 50%; inactive = the rest. Shown is part of a subset that was picked to be rich in actives.

Test: antileishmanial activity against promastigotes – primary screen (AID 1063);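 also: promastigotes grown with compound for 44 hours at 28 °C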
Details: Leishmania major promastigotes, resazurin fluorescence viability; at 10 µM; active compounds read high
In the case of COc1cc(OC)cc(-c2nc3nc(C)c(CCC(=O)NCc4ccco4)c(C)n3n2)c1, the inhibition is reported as 2% (inactive). In the case of COc1cccc(NC(=O)COC(=O)CCOc2ccccc2OC)c1, the inhibition is reported as -0.7% (inactive). For CCc1ccc(NC(=O)c2ccc(Cn3cc([N+](=O)[O-])cn3)cc2)cc1, the inhibition was -3.55% (inactive). With COc1ccc(-n2c(SCC(=O)NCc3cccs3)nnc2-c2ccoc2C)cc1 the inhibition was 5.39% (inactive). With NC(N)=Nc1nc2ccc(Br)cc2c(=O)[nH]1 the inhibition was 16.6% (inactive). For COc1cc2c(cc1OC)CC1(CCCCC1)N=C2, the inhibition was 6% (inactive). For Cc1c(NC(=O)C(C)OC(=O)c2cc3c4ccccc4n(C)c3s2)c(=O)n(-c2ccccc2)n1C (stereo unspecified), the inhibition was 88.6% (active). With CCCCOC(=O)CCCc1ccc([N+](=O)[O-])cc1[N+](=O)[O-] the inhibition was 0.48% (inactive). For CNc1nc2c(C)cccn2c(=O)c1C=Nc1ccc(OC)cc1, the inhibition was 1.72% (inactive). In the case of Cc1cc2cc3c(cc2nc1SCC(=O)Nc1c(C)cccc1C)CCC3, the inhibition is reported as 78.9% (active). In the case of O=C(NCc1ccco1)C1CCCN(S(=O)(=O)c2ccccc2)C1 (stereo unspecified), the inhibition is reported as -0.05% (inactive). In the case of Cc1cnc(C(=O)OCC(=O)NCCCc2ccccc2)cn1, the inhibition is reported as -4.28% (inactive). In the case of CCOC(=O)C1C(c2ccc(Cl)cc2)NC(=S)NC1(O)C(F)(F)F (stereo unspecified), the inhibition is reported as -2.87% (inactive). With COCCCNC(=S)NNC(=O)C(O)(c1ccccc1)c1ccccc1 the inhibition was -3.7% (inactive). In the case of Clc1ccc(C2=CSC3=Nc4cccc5cccc(c45)N23)cc1, the inhibition is reported as 99.4% (active). In the case of O=C1OC(/C=C/c2ccccc2)=NC/1=C/c1ccco1, the inhibition is reported as -4.68% (inactive). With COc1cc(OC)cc(-c2nc(=S)n3ccsc3n2)c1 the inhibition was -3.3% (inactive). In the case of CCN(CC)S(=O)(=O)c1ccc(N(C)CCc2ccc(OC)c(OC)c2)nc1, the inhibition is reported as 20.7% (inactive). In the case of COc1cc(/C=N/NC(=O)c2cc(C)n(-c3ccc(F)cc3)c2C)cc(OC)c1O, the inhibition is reported as 3.76% (inactive). With O=C(O)/C=C\C(=O)Nc1ccc(OCc2ccccc2)cc1 the inhibition was -4.77% (inactive). With CCN(CC)S(=O)(=O)c1cccc(-c2n[nH]c(=S)n2/N=C/c2ccc(C(=O)OC)cc2)c1 the inhibition was 27.8% (inactive). In the case of Cc1ccccc1-c1n[nH]c(=S)n1C, the inhibition is reported as -18.2% (inactive). In the case of CN(C)S(=O)(=O)c1cccc(NC(=S)N/N=C/C(=O)c2ccccc2)c1, the inhibition is reported as 2.84% (inactive). For Cc1ccc(CNC(=O)CC2Sc3ccccc3NC2=O)cc1 (stereo unspecified), the inhibition was -7.06% (inactive). In the case of Cc1cc(NC(=O)CSc2nc3ccccc3n2CC(C)C)no1, the inhibition is reported as 10.5% (inactive). With CCOC(=O)CSC1=N/C(=C/c2ccc(-n3cncn3)cc2)C(=O)N1C(C)=O the inhibition was 8.27% (inactive). With Cc1ccc2oc(=O)c3cnn(CC(=O)N(Cc4ccco4)C4CCCCC4)c3c2c1 the inhibition was 22.1% (inactive). With O=C(NCCc1ccccc1)c1ccc(OCCOc2ccccc2)cc1 the inhibition was -1.38% (inactive). In the case of c1ccc2cc3c(NCCN4CCOCC4)ccnc3cc2c1, the inhibition is reported as 100% (active). With O=C(N/N=C/c1ccccc1O)/C(=C/c1ccccc1)CCO the inhibition was 97.6% (active). For CC(C)(O)C(=O)NN(C(=O)c1ccccc1)c1cccc(Br)c1, the inhibition was 3.6% (inactive). For CC1CCCC(C)N1/N=C/c1ccccc1OC(F)F (stereo unspecified), the inhibition was -3.94% (inactive). For COC(=O)c1cc(S(=O)(=O)NC2CCN(Cc3ccccc3)CC2)cn1C, the inhibition was 79.3% (active). In the case of Cc1ccc2[nH]c(=O)c(CN(CC3COCCO3)C(=O)Nc3ccccc3C)cc2c1 (stereo unspecified), the inhibition is reported as 4% (inactive). For CN(C)S(=O)(=O)c1cccc(NC(=S)NCc2ccc3c(c2)OCO3)c1, the inhibition was -0.11% (inactive). With O=C(NCCOc1ccccc1)c1ccccc1 the inhibition was -1.77% (inactive). In the case of Cc1ccc(NC(=O)OCCNC(=O)c2ccncc2)cc1, the inhibition is reported as 0.55% (inactive). With COc1ccc(Br)cc1CN1CCN(C(=O)c2cccc(OC)c2OC)CC1 the inhibition was 0.16% (inactive). In the case of O=C(COc1ccc(-c2ccccc2)cc1)NN=C1CCCC1, the inhibition is reported as -3.72% (inactive). In the case of COC(=O)Cc1csc(/N=C/c2c(O)n(-c3cccc(C(F)(F)F)c3)c(=O)c3ccccc23)n1, the inhibition is reported as -6.16% (inactive). In the case of COC(=O)c1c(C(=O)OC)c(-c2cccc(C)c2)n2c1CS(=O)C2 (stereo unspecified), the inhibition is reported as -12.1% (inactive). With COCCCNC(=S)NC(=O)c1ccc([N+](=O)[O-])cc1 the inhibition was -8.2% (inactive). In the case of CC(C)n1c(O)c(N=Nc2ccccn2)c2ccccc21, the inhibition is reported as 56.6% (active). For Cc1cccc(CCNS(=O)(=O)c2ccc(S(=O)(=O)NC3CCCC3)cc2)c1, the inhibition was 68.6% (active). In the case of CSc1ccccc1NC(=O)Cc1ccc(Br)cc1, the inhibition is reported as 53.5% (active). In the case of Cc1cc(OCCN2CCCC2)cc(C(C)C)c1, the inhibition is reported as 92.5% (active). For CCS(=O)(=O)c1ccc(C(=O)NC)c(Cl)c1Cl, the inhibition was 2.32% (inactive). For O=C(O)c1cccc(S(=O)(=O)Nc2ccc(O)cc2Sc2nc3ccccc3s2)c1, the inhibition was 3.69% (inactive). In the case of O=C(COC(=O)c1ccccc1F)Nc1cc(S(=O)(=O)N2CCOCC2)ccc1N1CCCC1, the inhibition is reported as 5.17% (inactive). In the case of Cc1ccc2c(c1)C(O)(CC(=O)c1cccc(-n3cccc3)c1)C(=O)N2 (stereo unspecified), the inhibition is reported as 0.06% (inactive). In the case of O=C(O)c1ccc(N/N=C/c2ccc3ncccc3c2)cc1, the inhibition is reported as -9.46% (inactive). In the case of O=C(Oc1cccc(NC2=NS(=O)(=O)c3ccccc32)c1)c1ccncc1, the inhibition is reported as -2.71% (inactive). For CC(=C1C(=O)c2ccccc2C1=O)N1CCN(c2ccccn2)CC1, the inhibition was -2.16% (inactive). With COc1cc(/C=N/Nc2ccc(C)cc2)cc(Br)c1O the inhibition was -20.7% (inactive). In the case of Cc1nnc(SC(C(=O)Nc2cc(Cl)cc(Cl)c2)c2ccccc2)[nH]c1=O (stereo unspecified), the inhibition is reported as -10.6% (inactive). In the case of COc1ccc(C(=O)NC2CCN(C(=S)Nc3ccccc3)CC2)cc1, the inhibition is reported as -5.57% (inactive). With Cc1ccc2nc3n(c(=O)c2c1)CCC3 the inhibition was -7.48% (inactive). In the case of C=CCC(CC=C)(C(N)=O)c1ccccc1, the inhibition is reported as 2.87% (inactive). In the case of CC1CCCCC1NC(=O)/C(C#N)=C/C=C/c1ccccc1[N+](=O)[O-] (stereo unspecified), the inhibition is reported as 69% (active). For O=[N+]([O-])c1cc(S(=O)(=O)N2CCCC2)ccc1NN=C1CCCC1, the inhibition was 72.8% (active). With CC(C)N(C(=O)CSc1nc(COc2ccccc2)nc2ccccc12)C(C)C the inhibition was 21.6% (inactive).
